Records with an inconclusive call do not appear. A number with no mark means an inactive call. Activity calls are given as the source filed them. Calls follow the shape of the dose curve; as a rule, active = well fitted inhibition curve with a large enough effect; inconclusive = small, poorly fitted or top-dose-only effect; inactive = no such curve, though single readings can be large or run the other way. Residues, ends and D or L forms follow the SMILES beside them.
Assay: BET inhibitor-based combinations targeting novel dependencies in MECOM-rearranged (r) AML: UCSD-AML1 cell line (AID 2202235); also: nearly all actives have a fitted effect of over 40% in size;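 as to viability (% of control): plate controls were DMSO vehicle wells for no effect and blank wells for full effect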
Conditions: UCSD-AML1 AML cells viability, CellTiter-Glo, 48 h; series mostly up to 46 µM; viability (% of control): at the top concentration
From the text: Ecotropic viral insertion site 1 (EVI1) is located on chromosome 3q26.2 as part of the MECOM (MDS and EVI1 complex) locus. Under normal hematopoiesis, EVI1 is a regulator of hematopoietic stem cell maintenance and self-renewal and EVI1 levels decrease as the cells differentiate. In approximately 5-10% of de novo acute myeloid leukemia (AML) EVI1 is aberrantly expressed, including Chromosomal inv(3)(q21;q26.2) or t(3;3)(q21;q26.2) alterations (MECOM-r) that account for about 50% of AML with EVI1 overexpression 31. AMLs with high levels of EVI1 have a poor prognosis and an overall survival time averaging between 10-14 months. EVI1 overexpression confers resistance in leukemia cells, highlighting the need to develop new targeted therapies for EVI1 overexpressing AMLs. Here, we performed an unbiased chemical drug screening by evaluating the single agent activity of a collection of 2,480 oncology-focused, approved and investigational drugs (NCATS Mechanism Interrogation Plates, MIPE v5.0) against a panel of seven AML cell lines. These included four MECOM-r cell-lines (AML-191, AML-194, UCSD-AML1 and HNT-34) and three non-MECOM-r AMLs (MV4-11, OCI-AML3 and SET-2). Exploiting the mechanistic redundancy built in the library, we identified target-level sensitivities in MECOM-r AML cells and relative activity as compared to other AML subtypes.
A collection of 2480 mechanistically annotated dugs (MIPE v5.0) was used to screen four 3q26.2 rearranged AML cell lines and three non-3q26.2 rearranged AML cell lines. This library purposely exploits redundancy by including multiple inhibitors of key onco-targets, while simultaneously encompassing mechanistic diversity, targeting more than 800 distinct mechanisms of action. Briefly, cells were seeded in 5 uL of growth media using a Multidrop Combi dispenser into 1536 well white polystyrene tissue culture treated plates (Corning) at a density of 500cells/well. For each cell-line, for each of the 2480 drugs in MIPE v5.0 library, an 11-point dose curve was generated via a 1536 pin-tool. Plates were incubated for 48 hr at standard incubator conditions, covered by a stainless steel gasketed lid to prevent evaporation. Cell viability was determined by luminescence based, Cell Titer Glo assay (Promega). In detail, 3 uL of Cell Titer Glo were added to each well and plates were incubated at room temperature for 15 min with a stainless-steel lid in place. Luminescence readings were taken using a Viewlux (PerkinElmer) with a 2 s exposure time per plate. Compound dose-response curves were normalized to DMSO and empty well controls on each plate. Quantitative drug activity data from dose-response curves was determined utilizing area Under the Curve (AUC) and Z-transformed AUC (Z-AUC, a mean-centering transformation applied to each individual cell-line screened).
Potency is read from the fitted curve at half-maximal effect.

| Structure (SMILES) | Potency | viability (% of control) |
| --- | --- | --- |
| CN[C@@H](C)C(=O)N[C@H](C(=O)N1CCC[C@H]1C(=O)Nc1snnc1-c1ccccc1)C1CCCCC1 | 1.86 µM (active) |  |
| C[C@@H]1C(=O)OC2[C@H](O)[C@]34[C@H]5C[C@@H](C(C)(C)C)[C@]36[C@@H](OC(=O)[C@@H]6O)O[C@@]4(C(=O)O5)[C@]21O (stereo not given in full) |  | 117% |
| C[C@H]1CN(C2COC2)CCN1c1ccc(Nc2cc(-c3ccnc(N4CCn5c(cc6c5CC(C)(C)C6)C4=O)c3CO)cn(C)c2=O)nc1 |  | 110% |
| Cc1ccc(-c2ncc(Cl)cc2-c2ccc(S(C)(=O)=O)cc2)cn1 |  | 79.4% |
| C=CC(=O)N1CCC(CNc2ncnc(N)c2-c2ccc(Oc3ccccc3)cc2)CC1 |  | 88.8% |
| C/C=C/C/C=C/CCC(=O)[C@H]1O[C@H]1C(N)=O | 20.9 µM (active) |  |
| CN(C)Cc1ccc(S(=O)(=O)n2ccc(/C=C/C(=O)NO)c2)cc1 | 4.68 µM (active) |  |
| COc1ccc(C(=O)N2CCN(c3ccc4c(c3)CCC(=O)N4)CC2)cc1OC |  | 123% |
| C=C[C@@H]1CN2CCC1C[C@H]2[C@H](O)c1ccnc2ccc(OC)cc12 (stereo not given in full) |  | 110% |
| O=C(Nc1cn[nH]c1-c1nc2ccc(CN3CCOCC3)cc2[nH]1)NC1CC1 | 0.118 µM (active) |  |
| Nc1nc(=S)c2[nH]cnc2[nH]1 | 2.95 µM (active) |  |
| c1ccc(CNCc2ccc(CN3CCCNCCNCCCNCC3)cc2)nc1 |  | 110% |
| CCCCCCCCCCCCCCCCOCCCOP(=O)(O)COC(CO)Cn1ccc(N)nc1=O (stereo not given) | 10.5 µM (active) |  |
| COCCOC(=O)N1CCN(S(=O)(=O)c2cc(F)c(Oc3ccc(Cl)cc3)c(F)c2)C(C(=O)NO)C1 (stereo not given) | 10.5 µM (active) |  |
| O=C(O)c1ccccc1-c1ccc(/C=c2\sc3nc4cc(Br)cnc4n3c2=O)o1 |  | 106% [at 15.6 µM] |
| Cc1c(F)cccc1NC(=O)Nc1ccc(Cl)c(S(=O)(=O)[C@H]2CCCNC2)c1O |  | 114% |
| CCC(=O)O[C@]1(C(=O)CO)CC[C@H]2[C@@H]3CCC4=CC(=O)CC[C@]4(C)[C@H]3CC[C@@]21C |  | 109% |
| CC[C@H](CC[C@@H](C)[C@H]1CC[C@H]2[C@@H]3CC=C4C[C@@H](O)CC[C@]4(C)[C@H]3CC[C@]12C)C(C)C |  | 103% |
| C[C@]12CC[C@@H]3c4ccc(O)cc4CC[C@H]3[C@@H]1C[C@@H](O)[C@@H]2O |  | 89.2% |
| Nc1ncccc1-c1nc2ccc(-c3ccccc3)nc2n1-c1ccc(C2(N)CCC2)cc1 | 16.6 µM (active) |  |

| Structure (SMILES) | Potency | viability (% of control) |
| --- | --- | --- |
| CO[C@H]1/C=C/O[C@@]2(C)Oc3c(C)c(O)c4c(O)c(c(/C=N/N5CCN(C)CC5)c(O)c4c3C2=O)NC(=O)/C(C)=C\C=C\[C@H](C)[C@H](O)[C@@H](C)[C@@H](O)[C@@H](C)[C@H](OC(C)=O)[C@@H]1C |  | 86.4% |
| Cn1cc(CNCC2CCN(c3ncc(C(=O)NO)cn3)CC2)c2ccccc21 | 0.105 µM (active) |  |
| C[C@H](NC(=O)/C(C#N)=C/c1cccc(Br)n1)c1ccccc1 | 3.72 µM (active) |  |
| Cc1ccc(-n2[nH]c(C)c(N=Nc3cccc(-c4cccc(C(=O)O)c4)c3O)c2=O)cc1C |  | 110% |
| CN1CCN(c2ccc3nc(-c4c(N)c5c(F)cccc5[nH]c4=O)[nH]c3c2)CC1 | 3.32 µM (active) |  |
| COc1ccccc1-c1cccc(-c2c(O)c3cc(C#N)c(Cl)cc3[nH]c2=O)c1 |  | 104% |
| COc1cc(C(N)=O)ccc1NC(=O)[C@@H]1N[C@@H](CC(C)(C)C)[C@@]2(C(=O)Nc3cc(Cl)ccc32)[C@H]1c1cccc(Cl)c1F | 0.209 µM (active) |  |
| CN(C)c1cc(NC(=O)CNC(C)(C)C)c(O)c2c1C[C@H]1C[C@H]3[C@H](N(C)C)C(=O)C(C(N)=O)=C(O)[C@]3(O)C(=O)C1=C2O | 4.68 µM (active) |  |
| CC(=O)O[C@@]12CO[C@@H]1C[C@H](O)[C@@]1(C)C(=O)[C@H](O)C3=C(C)[C@@H](OC(=O)[C@H](O)[C@@H](NC(=O)OC(C)(C)C)c4ccccc4)C[C@@](O)([C@@H](OC(=O)c4ccccc4)[C@H]21)C3(C)C | 0.0047 µM (active) |  |
| C[C@@H]1N=C(N)NC(N(C)C)=N1 |  | 105% |
| CS[C@H]1SC[C@@H]2C(=O)N(C)[C@H](C(C)C)C(=O)OC[C@H](NC(=O)c3cnc4ccccc4n3)C(=O)N[C@H](C)C(=O)N(C)[C@H]1C(=O)N(C)[C@H](C(C)C)C(=O)OC[C@H](NC(=O)c1cnc3ccccc3n1)C(=O)N[C@H](C)C(=O)N2C | 0.0053 µM (active) |  |
| Cc1cnc(NC(=O)Nc2cc(Br)c(C)cc2OC[C@@H]2CNCCO2)cn1 | 1.48 µM (active) |  |
| COc1cc(Oc2ccnc3cc(OC)c(OC)cc23)ccc1NC(=O)NC(C)c1nccs1 (stereo not given) |  | 108% |
| Cc1noc(-c2ccc(-c3ccc(C4(C(=O)O)CC4)cc3)cc2)c1NC(=O)O[C@H](C)c1ccccc1 |  | 89.2% |
| COc1cc2c3c(n(CCCn4ccnc4)c(=O)c2cc1OC)-c1cc2c(cc1C3=O)OCO2 | 0.0209 µM (active) |  |
| CN[C@@H](C)C(=O)N[C@H](C(=O)N1CCC[C@H]1c1nc(C(=O)c2ccc(F)cc2)cs1)C1CCCCC1 | 20.9 µM (active) |  |
| CC(=O)N[C@H]1CSSC[C@@H](C(N)=O)NC(=O)[C@H](C(C)C)NC(=O)[C@H](C)NC(=O)[C@H](Cc2cnc[nH]2)NC1=O |  | 113% |
| COc1cc2c(cc1O)CCN[C@]21CS[C@@H]2c3c(OC(C)=O)c(C)c4c(c3[C@H](COC1=O)N1[C@@H]2[C@H]2c3c(cc(C)c(OC)c3O)C[C@@H]([C@@H]1O)N2C)OCO4 | 0.0096 µM (active) |  |
| N[C@@H](CCC(=O)O)C(=O)N[C@@H](Cc1c[nH]c2ccccc12)C(=O)O (H-Glu-Trp-OH) |  | 121% |
| O=C1OC2(CCC(C(=O)Nc3ccn(-c4ccccc4F)n3)CC2)c2cnccc21 (stereo not given) |  | 103% |

From PubChem BioAssay (NCATS)
